From the supplement of paper PMC4840960
Structures can show the parent of a compound that is named as a salt. ± gives the standard deviation of the averaged measurements.

How the values were obtained:
[1] = test system: E18 rat cortical neuron-glia co-culture; assay: fiber score / MBP score (myelination specific beyond OL differentiation) (ratio); higher = more myelination-specific MBP alignment; conditions: treatment time: 8 days (DIV5-DIV13)
Summary of the method: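 Reported values are fiber score (continuous MBP fiber length per Olig2+ nucleus) divided by MBP score (thresholded MBP area × intensity per Olig2+ nucleus). They come from primary E18 rat cortical co-cultures treated with library compounds at 1 or 5 µM in myelination medium from DIV5 to DIV13, then fixed in 4 % paraformaldehyde, immunostained for MBP and Olig2 with DAPI, and analysed over four 10X fields per well in duplicate wells.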

[2] = test system: E18 rat cortical neuron-glia co-culture; assay: myelination (MBP fiber length per Olig2+ nucleus), % of 1 µM DAPT response (DMSO = 0) (% of DAPT); higher = more myelination, active = 50 or more; conditions: treatment time: 8 days (DIV5-DIV13)
Summary of the method: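 Rat cortical co-cultures from E18 tissue were dissociated with papain and plated at 20,000 cells/well on 96-well plates coated with poly-d-lysine/laminin. From DIV5 to DIV13, library compounds were added at 1 or 5 µM in myelination medium. After fixation in 4 % paraformaldehyde, cultures were immunostained for MBP and Olig2 and counterstained with DAPI, and four 10X fields were analysed in each of duplicate wells. The myelination value is the length of continuous straight MBP fibers per Olig2+ nucleus, normalised so that 0.1 % DMSO is 0 and a 1 µM positive control is 100.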

| Structure (SMILES) | fiber score / MBP score ([1]; 1 µM) | fiber score / MBP score ([1]; 5 µM) | myelination ([2]; 1 µM) | myelination ([2]; 5 µM) |
| --- | --- | --- | --- | --- |
| CNCCCC12CCC(c3ccccc31)c1ccccc12 [Maprotiline] | 0.656 | 0.581 | -27.8 (inactive) | -25.1 (inactive) |
| CN(CCOc1ccc(NS(C)(=O)=O)cc1)CCc1ccc(NS(C)(=O)=O)cc1 [Dofetilide] | 1.2 | 0.728 | 10.4 (inactive) | -13.2 (inactive) |
| Clc1ccc(CO/N=C(\Cn2ccnc2)c2ccc(Cl)cc2Cl)c(Cl)c1 [Oxiconazole] | 0.501 |  | -25.1 (inactive) |  |
| NS(=O)(=O)c1cc(C(=O)O)c(NCc2ccco2)cc1Cl [Furosemide] | 0.894 | 0.97 | -9.91 (inactive) | -6.31 (inactive) |
| Nc1ncnc2c1ncn2[C@@H]1O[C@H](CO)[C@@H](O)[C@H]1O [Adenosine] | 1.08 | 0.875 | -4.96 (inactive) | -4.36 (inactive) |
| CCCCCCCCCCC[C@@H](C[C@@H]1OC(=O)[C@H]1CCCCCC)OC(=O)[C@H](CC(C)C)NC=O [Orlistat] | 0.69 | 0.913 | -34.7 (inactive) | 38.7 (inactive) |
| CC(C)NCC(O)COc1ccc(CCOCC2CC2)cc1 (stereo not drawn) [Betaxolol] | 0.636 | 0.615 | -12.6 (inactive) | -10.5 (inactive) |
| NCc1ccc(S(N)(=O)=O)cc1 [Mafenide] | 1.07 | 0.912 | 6.37 (inactive) | 3.49 (inactive) |
| CS(=O)(=O)c1ccc(-c2cc(Br)sc2-c2ccc(F)cc2)cc1 | 0.92 |  | 8.65 (inactive) |  |
| Cc1cccc(Nc2ccncc2S(=O)(=O)NC(=O)NC(C)C)c1 [Torsemide] | 0.837 | 0.949 | -11.6 (inactive) | -4.35 (inactive) |
| O=c1c(-c2ccccc2)c1-c1ccccc1 [Diphenylcyclopropenone] | 0.809 |  | -43.4 (inactive) |  |
| CN(C)CCOc1ccc(/C(=C(/CCCl)c2ccccc2)c2ccccc2)cc1 [Toremifene] | 0.889 |  | 3.19 (inactive) |  |
| CN(C)CCc1c[nH]c2ccc(C[C@H]3COC(=O)N3)cc12 [Zolmitriptan] | 0.791 | 0.785 | -9.2 (inactive) | -14.6 (inactive) |
| CCOC(=O)C1=C(COCCN)NC(C)=C(C(=O)OC)C1c1ccccc1Cl (stereo not drawn) [Amlodipine] | 0.613 |  | -4.57 (inactive) |  |
| CN(C)CC/C=C1/c2ccccc2COc2ccc(CC(=O)O)cc21 [Olopatadine] | 0.791 | 0.936 | -7.93 (inactive) | -5.94 (inactive) |
| c1ccc(CC2=NCCN2)cc1 [Tolazoline] | 0.396 |  | -13.6 (inactive) |  |
| CC(C)c1nc(CN(C)C(=O)N[C@H](C(=O)N[C@@H](Cc2ccccc2)C[C@H](O)[C@H](Cc2ccccc2)NC(=O)OCc2cncs2)C(C)C)cs1 [Ritonavir] | 0.549 | 0.623 | -20.5 (inactive) | -13.2 (inactive) |
| Cc1cccc(C)c1NC(=O)C(C)N (stereo not drawn) [Tocainide] | 0.776 |  | -15 (inactive) |  |
| Fc1ccc([C@@H]2CCNC[C@H]2COc2ccc3c(c2)OCO3)cc1 [Paroxetine] | 0.8051 ± 0.003 | 1.08 ± 0.16 | -13.8 (inactive) | 3.71 (inactive) |
| CCOC(=O)C1=C(C)NC(C)=C(C(=O)OCC)C1c1ccccc1/C=C/C(=O)OC(C)(C)C [Lacidipine] | 0.575 |  | -18.6 (inactive) |  |

| Structure (SMILES) | fiber score / MBP score ([1]; 1 µM) | fiber score / MBP score ([1]; 5 µM) | myelination ([2]; 1 µM) | myelination ([2]; 5 µM) |
| --- | --- | --- | --- | --- |
| CN1CCN(C2=Nc3cc(Cl)ccc3Nc3ccccc32)CC1 [Clozapine] | 0.395 |  | -14.8 (inactive) |  |
| OCCN1CCN(CCCN2c3ccccc3Sc3ccc(Cl)cc32)CC1 [Perphenazine] | 0.338 |  | -21.7 (inactive) |  |
| COc1cccc2c1C(=O)c1c(O)c3c(c(O)c1C2=O)C[C@@](O)(C(=O)CO)C[C@@H]3O[C@H]1C[C@H](N)[C@H](O)[C@H](C)O1 [Doxorubicin] |  |  |  | < -69.3 (inactive) |
| Clc1ccc(COC(Cn2ccnc2)c2ccc(Cl)cc2Cl)c(Cl)c1 (stereo not drawn) [Miconazole] | 0.482 |  | -12.3 (inactive) |  |
| C[C@@H]1CN(CCCn2c3ccccc3c3ccccc32)C[C@H](C)N1 [Rimcazole] | 0.507 |  | -12.2 (inactive) | < -33.5 (inactive) |
| CSc1ccc2c(c1)N(CCC1CCCCN1C)c1ccccc1S2 (stereo not drawn) [Thioridazine] | 0.479 |  | -11.4 (inactive) | < -29.5 (inactive) |
| Cc1ccc(O)c([C@H](CCN(C(C)C)C(C)C)c2ccccc2)c1 [Tolterodine] | 0.747 |  | -15.9 (inactive) |  |
| Clc1ccc(COC(Cn2ccnc2)c2ccc(Cl)cc2Cl)cc1 (stereo not drawn) [Econazole] | 0.731 |  | 0.139 (inactive) |  |
| CC(C)(O)c1ccccc1CC[C@@H](SCC1(CC(=O)O)CC1)c1cccc(/C=C/c2ccc3ccc(Cl)cc3n2)c1 [Montelukast] | 0.64 |  | -10.2 (inactive) |  |
| CN(C/C=C/C#CC(C)(C)C)Cc1cccc2ccccc12 [Terbinafine] | 0.788 |  | -6.59 (inactive) |  |
| Cc1c(C(=O)NN2CCCCC2)nn(-c2ccc(Cl)cc2Cl)c1-c1ccc(I)cc1 | 0.94 |  | 17.6 (inactive) |  |
| O=C(NCC1CCCCN1)c1cc(OCC(F)(F)F)ccc1OCC(F)(F)F (stereo not drawn) [Flecainide] |  |  |  | < -49.1 (inactive) |
| OCCN1CCN(CCCN2c3ccccc3Sc3ccc(C(F)(F)F)cc32)CC1 [Fluphenazine] | 0.784 |  | 3 (inactive) | < -37.3 (inactive) |
| C=C(CC)C(=O)c1ccc(OCC(=O)O)c(Cl)c1Cl [Ethacrynic Acid] | 2.03 |  | 32.2 (inactive) |  |
| CC=CC(=O)N(CC)c1ccccc1C [Crotamiton] | 0.609 |  | -16.8 (inactive) |  |
| CN1[C@@H]2CC[C@H]1C[C@@H](OC(c1ccccc1)c1ccccc1)C2 [Benzatropine] |  |  | < -84.9 (inactive) |  |
| COC(=O)C1=C(C)NC(C)=C(C(=O)OCC(C)C)C1c1ccccc1[N+](=O)[O-] (stereo not drawn) [Nisoldipine] | 0.773 |  | -11.1 (inactive) |  |
| O=c1c(O[C@@H]2O[C@H](CO)[C@H](O)[C@H](O)[C@H]2O)c(-c2ccc(O)c(O)c2)oc2cc(O)cc(O)c12 [Hyperoside] | 0.853 |  | -69.1 (inactive) |  |
| COC(=O)Nc1nc2cc(C(=O)c3ccc(F)cc3)ccc2[nH]1 [Flubendazole] | 0.494 |  | -24 (inactive) |  |
| CC1(C)O[C@@H]2C[C@H]3[C@@H]4CCC5=CC(=O)C=C[C@]5(C)[C@@]4(F)[C@@H](O)C[C@]3(C)[C@]2(C(=O)CO)O1 [Azmacort] | 0.687 |  | -5.49 (inactive) |  |

| Structure (SMILES) | fiber score / MBP score ([1]; 1 µM) | fiber score / MBP score ([1]; 5 µM) | myelination ([2]; 1 µM) | myelination ([2]; 5 µM) |
| --- | --- | --- | --- | --- |
| CN(CCOc1ccc(CC2SC(=O)NC2=O)cc1)c1ccccn1 (stereo not drawn) [Rosiglitazone maleate] | 0.752 ± 0.037 |  | -26.2 (inactive) |  |
| CC#C[C@]1(O)CC[C@H]2[C@@H]3CCC4=CC(=O)CCC4=C3[C@@H](c3ccc(N(C)C)cc3)C[C@@]21C [Mifepristone] | 0.755 |  | -23 (inactive) |  |
| COc1cccc2c1C(=O)c1c(O)c3c(c(O)c1C2=O)C[C@@](O)(C(=O)CO)C[C@@H]3O[C@H]1C[C@H](N)[C@H](O)[C@H](C)O1 [Adriamycin] |  |  | < -51.2 (inactive) |  |
| C[C@@H]1C[C@H]2[C@@H]3CCC4=CC(=O)C=C[C@]4(C)[C@@]3(F)[C@@H](O)C[C@]2(C)[C@@]1(O)C(=O)CO [Dexamethasone] | 0.824 |  | -36.6 (inactive) | < -84.9 (inactive) |
| Oc1c(Cl)cc(Cl)c2cccnc12 [Chloroxine] | 2.26 |  | -4.18 (inactive) |  |
| Nc1nc(O)c2ncn(CCC(CO)CO)c2n1 [Penciclovir] | 0.784 |  | 3 (inactive) | < -37.3 (inactive) |
| Cc1cccc(CN2CCN(C(c3ccccc3)c3ccc(Cl)cc3)CC2)c1 (stereo not drawn) [Meclizine] | 0.439 |  | -29.8 (inactive) | < -51.3 (inactive) |
| COC1=C(OC)C(=O)C(CCCCCCCCCCO)=C(C)C1=O [Idebenone] | 0.848 |  | -12.8 (inactive) |  |
| CC(C)(C)NC(=O)[C@@H]1C[C@@H]2CCCC[C@@H]2CN1C[C@@H](O)[C@H](Cc1ccccc1)NC(=O)[C@H](CC(N)=O)NC(=O)c1ccc2ccccc2n1 [Saquinavir] | 0.889 |  | 3.19 (inactive) | < -37.3 (inactive) |
| CN(CCCN1c2ccccc2CCc2ccccc21)CC(=O)c1ccc(Cl)cc1 [Lofepramine] | 0.564 |  | -18.3 (inactive) |  |
| CCN(CC)C(=S)SSC(=S)N(CC)CC [Disulfiram] | 1.15 |  | 148 |  |
| CN1CCN(CCCN2c3ccccc3Sc3ccc(C(F)(F)F)cc32)CC1 [Trifluoperazine] | 0.177 |  | -80.1 (inactive) |  |
| CCc1c2c(nc3ccc(OC(=O)N4CCC(N5CCCCC5)CC4)cc13)-c1cc3c(c(=O)n1C2)COC(=O)[C@]3(O)CC [Irinotecan] | 2.03 |  | 255 (active) |  |
| C=CCc1ccc(O)c(-c2ccc(O)c(CC=C)c2)c1 [Honokiol] | 0.744 |  | -2.87 (inactive) |  |
| CCCCc1nc(Cl)c(CO)n1Cc1ccc(-c2ccccc2-c2nnn[nH]2)cc1 [Losartan] | 0.8 |  | -14.1 (inactive) |  |
| CCN(CC)CCOc1ccc(C(=C(Cl)c2ccccc2)c2ccccc2)cc1 [Clomiphene] | 0.64 |  | -33.9 (inactive) |  |
| CCCCCNC(=N)N/N=C/c1c[nH]c2ccc(OC)cc12 [Tegaserod] | 0.56 |  | -17.1 (inactive) |  |
| Cc1c2oc3c(C)ccc(C(=O)N[C@@H]4C(=O)N[C@H](C(C)C)C(=O)N5CCC[C@H]5C(=O)N(C)CC(=O)N(C)[C@@H](C(C)C)C(=O)O[C@@H]4C)c3nc-2c(C(=O)N[C@@H]2C(=O)N[C@H](C(C)C)C(=O)N3CCC[C@H]3C(=O)N(C)CC(=O)N(C)[C@@H](C(C)C)C(=O)O[C@@H]2C)c(N)c1=O [Dactinomycin] |  |  | < -33.5 (inactive) | < -33.5 (inactive) |
| CC[C@H]1OC(=O)[C@H](C)[C@@H](O[C@H]2C[C@@](C)(OC)[C@@H](O)[C@H](C)O2)[C@H](C)[C@@H](O[C@@H]2O[C@H](C)C[C@H](N(C)C)[C@H]2O)[C@](C)(O)C[C@@H](C)C(=O)[C@H](C)[C@@H](O)[C@]1(C)O [Erythromycin] | 0.767 |  | -11.1 (inactive) |  |
| CC(C)c1ccc2c(c1)c(SC(C)(C)C)c(CC(C)(C)C(=O)O)n2Cc1ccc(Cl)cc1 | 1.1 |  | -5.83 (inactive) | < -35.1 (inactive) |
